Sampled rows, rich in hits. Any-hit rate of the full collection: about 2.5%.
HSF1 inhib = HSF1 inhibition. 300,000 compounds, 0.77% hits. NIH3T3-HGL HSE-luciferase, MG132-induced, luminescence 8 h; hits give low values. activity change, negative = inhibition, % at 7.5 µM (by protocol). AID 2098;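 active = more than half of replicate wells show activity change below -50%, luminescence cut by over half; inconclusive = some wells, but at most half, below -50%; inactive = no replicate well below -50%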;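 also: luciferase reports HSF-1 transcriptional activity via heat shock element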
HSF-1 act = increases HSF-1 driven luciferase reporter signal; NIH3T3-HGL HSF-1 luciferase reporter, MG132, 8 h; 100% = twice DMSO control signal; activation, % at 9 µM; 300,000 compounds, 1.7% hits;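 active = mean replicate activation of at least 50% with a set share of replicates each reaching 50%; inconclusive = only one of those two conditions met; inactive = mean below 50% and too few replicates reaching it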
NPR1 activator = GC-A (human) enzyme activation | activation, % at 10 µM | P16066 | HEK293 GC-A cells, cGMP TR-FRET, EC30 ANP; 0% at EC30 ANP, 100% saturating ANP | 370,000 compounds, 0.14% hits; in the data active = activation above about 40%
aDG glyco up = alpha-DG glycosylation activation; Pro5-aDG cells, alpha-DG glycosylation AlphaScreen (IIH6); 0% Pro5, 100% B10-LARGE cell signal; AID 624168; 360,000 compounds, 0.22% hits; activation, % at 10 µM;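 active = activation of at least 8% versus controls, or a plate z-score of at least 8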;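 also: Pro5 are CHO cells carrying HIG-tagged alpha-DG that lacks glycosylation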
GC-B act = GC-B (human) receptor activation | activation, % at 10 µM | HEK293-GC-B cells, CNP EC30, cGMP TR-FRET; 0% at EC30 CNP, 100% saturating CNP | P20594 | 370,000 compounds, 0.11% hits | AID 1920062;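 active = activation at 10 µM reaching about 35% in either raw or pattern-adjusted values, limit read from the data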
Dyrk1A ADPGlo = blocks rat Dyrk1A kinase activity | Q63470 | ADP-Glo luminescence, NFATc1 peptide | inhibition, % at 12.5 µM | 310,000 compounds, 0.43% hits; in the data active = inhibition above about 50%
A number is an active result; . = inactive; ? = inconclusive; / = no result given.

SMILES | HSF1 inhib | HSF-1 act | NPR1 activator | aDG glyco up | GC-B act | Dyrk1A ADPGlo
CCOc1nc(C)ccc1-c1noc(-c2ccccn2)n1 | . | . | . | . | . | .
CC(C)CN=C(NS(=O)(=O)c1ccccc1)C(Cl)(Cl)Cl | -74 | . | . | . | . | .
Cc1cccc(CSCC(=O)NCc2ccc(S(N)(=O)=O)cc2)c1 | . | . | . | . | . | /
O=C1c2cccc3cccc(c23)C(=O)C1(O)O | . | . | . | . | . | 79
Cn1c2ccccc2c(=O)c2cc(C#CC3(O)CCCCC3)ccc21 | -84.7 | . | . | . | . | .
O=c1c2ccccc2nnn1COc1ccc(Cl)cc1Br | . | 56 | . | . | . | .
O=c1c2c3nc4ccccc4nc3n(Cc3ccccc3)c2ncn1Cc1ccco1 | / | / | 46 | . | 48 | .
CCOC(=O)c1c(N2C(=O)C=CC2=O)sc(C)c1C | . | 55.0 | / | . | / | .
COc1ccc(C(CC(=O)NCc2ccccc2)Sc2n[nH]c(-c3ccc(Cl)cc3)n2)cc1 (stereo unspecified) | . | . | . | . | . | .
Cc1noc(C)c1NC(=O)N(C)C[C@H]1Oc2ccc(NC(=O)NC(C)C)cc2C(=O)N([C@H](C)CO)C[C@@H]1C | / | / | . | . | . | .
COc1cc(N2CCCC2)c(OC)cc1/C=C1/NC(=S)NC1=O | . | . | . | . | . | .
COc1cc(OC)cc(-c2nnc(Sc3ccc(C=O)cc3[N+](=O)[O-])o2)c1 | . | 142 | / | / | / | /
CCc1ccccc1NC(=O)CC(c1ccc(OC)cc1)n1cccc1 (stereo unspecified) | . | 81 | . | . | . | .
COc1ccc(CCN(C)C(=O)CSc2nnnn2C)cc1OC | . | . | . | . | . | .
CC(C)(Oc1ccc(Cl)cc1)C(=O)Nc1ncccn1 | . | . | . | . | . | .
Cc1cccc(NC(=O)c2cccc(NC(=O)Cc3cccs3)c2)c1 | . | . | . | . | . | .
Cc1nc(NCCc2ccc(F)cc2)c(C#N)c(C)c1[N+](=O)[O-] | . | 51 | . | . | . | .
CCOc1ccccc1C(=O)Nc1ccc(NC(=O)c2ccccc2)cc1 | -79 | . | . | . | . | .
CCCCCOC(=O)C1=C(C)NC(=O)NC1c1ccc([N+](=O)[O-])cc1 (stereo unspecified) | . | 63 | . | . | . | .
Cn1nc(N)c2c(-c3ccccc3)c(C#N)c(N)nc21 | -68.7 | . | . | . | . | .
O=C(CSc1nc2c(c(=O)[nH]1)CCC2)Nc1ccccc1Cl | . | . | . | . | . | .
Cc1ccc(C(=O)NC2CCCN(c3ccc(C(F)(F)F)cn3)C2)cn1 (stereo unspecified) | . | 54 | . | . | . | .
O=C1CC(c2ccc(Cl)cc2)n2nc(NS(=O)(=O)c3ccc(F)cc3)nc2N1 (stereo unspecified) | . | 63.9 | . | . | . | .
Cc1nc(-c2cccc(NC(=O)c3ccc(Br)o3)c2)cs1 | / | / | . | . | . | .
CCc1nc2sc3ccccc3c(=O)c2c(=O)n1Cc1ccc(OC)cc1 | -65.0 | . | . | . | . | /
SMILES | HSF1 inhib | HSF-1 act | NPR1 activator | aDG glyco up | GC-B act | Dyrk1A ADPGlo
Cc1cccc(CSc2nc3c(c(=O)[nH]2)CCCC3)c1 | . | . | . | . | . | .
Cc1ccsc1/C=N/NC(=O)CO | . | . | . | . | . | .
O=S(=O)(Nc1cccc(-n2cnnn2)c1)c1cc(Cl)ccc1Cl | -88.0 | . | . | . | . | .
Cc1cccc(Nc2nc(NCc3ccco3)nc(N)c2[N+](=O)[O-])c1 | . | . | . | . | . | .
CC(C)(C)C(=O)CSc1ncnc2c1cnn2-c1ccccc1 | . | . | . | . | . | /
CCn1c(C)c(C(C)=O)cc(C#N)c1=O | . | . | . | . | . | .
c1coc(CN(Cc2cccs2)Cc2nnnn2C2CCCCC2)c1 | . | . | . | . | . | .
COC(=O)C1=C(C(=O)OC)[C@@H]2Nc3ccccc3[C@@]23C[C@@H](C(=O)OC)N(C(=O)CC(C)C)C3=N1 | . | . | . | . | . | .
O=C(NCC1CCCO1)C1CCN(S(=O)(=O)c2cc(Cl)ccc2Cl)CC1 (stereo unspecified) | . | . | . | . | . | .
O=C(Nc1ncc(Cc2cccc(Cl)c2)s1)C1CCCO1 (stereo unspecified) | . | . | . | . | . | .
CCOC(=O)N1CCN(C(=O)CS(=O)(=O)c2cn(Cc3ccc(F)cc3)c3ccccc23)CC1 | . | 96 | . | . | . | .
Cc1ccc(C(=O)OCC(=O)c2ccc(Cl)s2)s1 | . | 60 | . | . | . | .
COc1cc2c3c(c1OC)C1(C=CC(=O)C=C1)CC3N(C(=O)c1ccccc1)CC2 (stereo unspecified) | . | 55.0 | . | . | . | .
CCN1CCN(C(=O)C(=O)c2cn(CC(=O)N(CC)CC)c3ccccc23)CC1 | . | . | . | . | . | .
C[C@@H]1ON(C2CCCCC2)[C@H]2c3nc4ccccc4n3C[C@@H]12 | . | . | . | . | . | .
Cc1cccc(Nc2nc(N)c([N+](=O)[O-])c(NCc3ccco3)n2)c1 | . | . | . | . | . | .
Cc1ccc(NC(=O)C2CCN(S(=O)(=O)c3ccc4c(c3)OCCO4)CC2)c(O)c1 | . | . | . | . | . | .
COc1ccc(-c2csc(Nc3ccccn3)n2)cc1OC | . | . | . | . | . | .
COC(=O)c1ccccc1NC(=S)N1CCN(c2ccccc2)CC1 | . | . | . | . | . | .
CCN1CCN(Cc2ccc(NC(=O)c3ccc(C)c(NC(=O)c4nccn4C)c3)cc2C(F)(F)F)CC1 | . | . | . | . | . | .
COC(=O)c1ccc(C(=O)OC)c(NC(=O)C(C)(C)C)c1 | . | 67 | . | . | . | .
Cc1nn(CC(=O)N2CCCC2)c(=O)c2nn(-c3ccccc3)c(C)c12 | . | . | . | . | . | .
O=C1/C(=C/c2ccc([N+](=O)[O-])cc2)C=C(c2ccccc2)N1c1ccc(O)cc1 | . | 94.6 | . | . | . | .
Brc1ccc2oc(-c3ccn[nH]3)cc2c1 | . | 57.1 | . | . | . | /
CN(C)c1ccc(/C=C/C=N/Nc2nc(N3CCOCC3)nc(N3CCOCC3)n2)cc1 | . | 79 | . | . | . | .
O=C(N[C@H]1CCCCNC1=O)c1cc(COc2ccc(F)cc2F)on1 | . | . | 66 | . | . | .
Cc1ccc(S(=O)(=O)NC2=C(N3CCN(c4ccccc4F)CC3)C(=O)c3ccccc3C2=O)cc1 | . | . | . | . | . | .
CCOC(=O)c1c(N)sc2c(NC(C)=O)cccc12 | . | . | . | . | . | .

Compound activity from PubChem.
